Values without a mark were called inactive.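 The calls were made as follows: active = viability at or below 21.59%, 3 SD under the median of tested compounds; inactive = the rest.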
Experiment: growth suppression of PTEN-null HCT116 cells, cell-based, validation, diverse DP compound set (AID 999);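 also: 100% = median luminescence of untreated cell control wells and 0% = no signal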
Conditions: CellTiter-Glo, 60 h, at 10 µM, hits give low values

Q: For `COc1ccc2nc(S(=O)Cc3ncc(C)c(OC)c3C)[nH]c2c1` (configuration not stated), which viability is on record?
A: 92.7%

Q: With `OCCN(CCO)c1nc(N2CCCCC2)c2nc(N(CCO)CCO)nc(N3CCCCC3)c2n1` as the compound, how does the viability read?
A: 96.3%

Q: For `NCC(=O)N[C@@H](CCCN=C(N)N)C(=O)NCC(=O)N[C@@H](CC(=O)O)C(=O)N[C@@H](CC(N)=O)C(=O)N1CC[C@@H](C(=O)O)C1`, which viability is on record?
A: 98%

Q: Which viability does the source give for `Cn1cnc2c(NCc3ccccc3)nc(NCCO)nc21` here?
A: 90.6%

Q: For `C[C@]12CC[C@@H]3c4ccc(O)cc4CC[C@H]3[C@@H]1CC[C@H]2O`, which viability is on record?
A: 93.3%

Q: Which viability does the source give for `C[C@@H]1CC2C3CCC4=CC(=O)C=CC4(C)[C@@]3(F)[C@@H](O)CC2(C)[C@@]1(O)C(=O)CO` (some centres not stated) here?
A: 105%

Q: For `Cc1ccc2c(c1)C(=O)C1(O)CCN(c3ccccc3)C1=N2` (configuration not stated), which viability is on record?
A: 91.9%

Q: With `C/C(=C\CNc1ncnc2c1ncn2[C@@H]1O[C@H](CO)[C@@H](O)[C@H]1O)CO` as the compound, how does the viability read?
A: 91.5%

Q: Which viability does the source give for `COC(=O)Nc1nc2ccc(C(=O)c3cccs3)cc2[nH]1` here?
A: 50.2%

Q: With `CC(C)CC(=O)N[C@H](C(=O)N[C@H](C(=O)N[C@@H](CC(C)C)[C@@H](O)CC(=O)N[C@@H](C)C(=O)N[C@@H](CC(C)C)[C@@H](O)CC(=O)O)C(C)C)C(C)C` as the compound, how does the viability read?
A: 98.2%

Q: For `CC(C)C[C@@H](NC(=O)[C@@H](O)[C@H](N)Cc1ccccc1)C(=O)O`, which viability is on record?
A: 94.5%

Q: Which viability does the source give for `CC12CC3(O)OC(O1)C1(COC(=O)c4ccccc4)[C@@H]3CC21O[C@@H]1O[C@H](CO)[C@@H](O)[C@H](O)[C@H]1O` here?
A: 95.3%
